From PubChem BioAssay
BAZ2B inh: BAZ2B (human) inhibition | Q9UIF8 | AlphaScreen BAZ2B-H3K14Ac peptide displacement | Potency, µM (titrated, usually from 114 µM), actives largely listed as inhibitors | 360,000 compounds, 4.4% hits | AID 504333; note: nearly all actives have a fitted effect of over 60% in size
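AlphaScreen luminescence quantifies BAZ2B engagement of H3K14Ac peptide; the protein and biotinylated peptide are both at 50 nM final, buffer PBS pH 7.4 with 0.01% Tween-20, all steps at room temperature.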
G9a block: G9a (human) methyltransferase inhibition. G9a H3K9 monomethylation, AlphaScreen, 2 h. 350,000 compounds, 8.8% hits. Q96KQ7. Potency, µM (top dose mostly 102 µM), usual class: inhibitors. AID 504332; note: nearly all actives have a fitted effect of over 75% in size
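Step 1: enzyme (final 20 nM) with compound, 15 min RT. Step 2: substrate peptide 500 nM and SAM 20 uM, 2 h RT. Step 3: anti-H3K9me1 antibody and AlphaScreen beads, 10 min, then plate read.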
JMJD2A Tudor inh: JMJD2A Tudor domain (human) inhibition; AlphaScreen JMJD2A-Tudor / H3K4me3 peptide binding; 390,000 compounds, 4.4% hits; Potency, µM (series often up to 114 µM), most hits filed as inhibitors; O75164; note: nearly all actives have a fitted effect of over 50% in size
HP1b chromo inh: HP1-beta chromodomain-methylated histone interaction inhibition. Potency, µM (highest dose often 114 µM), most hits filed as inhibitors. 390,000 compounds, 0.56% hits. P83916. AlphaScreen HP1-beta / biotin-H3K9me3 peptide binding; note: nearly all actives have a fitted effect of over 70% in size
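AlphaScreen: HP1-beta (50 nM) preformed 30 min with biotin-H3(1-18)K9me3 peptide (50 nM) in PBS pH 7.4, 0.01% Tween-20. Compound added for 30 min at RT, then streptavidin donor/nickel chelate acceptor beads (10 ug/mL) for 30 min.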
L3MBTL1 inh: blocks human L3MBTL1; Q9Y468; AID 485360; 230,000 compounds, 0.66% hits; AlphaScreen L3MBTL1–H3K9me1 peptide binding; Potency, µM (series often up to 57.1 µM), most hits filed as inhibitors; note: nearly all actives have a fitted effect of over 60% in size
Target sequence (Q9Y468 whole entry, looked up): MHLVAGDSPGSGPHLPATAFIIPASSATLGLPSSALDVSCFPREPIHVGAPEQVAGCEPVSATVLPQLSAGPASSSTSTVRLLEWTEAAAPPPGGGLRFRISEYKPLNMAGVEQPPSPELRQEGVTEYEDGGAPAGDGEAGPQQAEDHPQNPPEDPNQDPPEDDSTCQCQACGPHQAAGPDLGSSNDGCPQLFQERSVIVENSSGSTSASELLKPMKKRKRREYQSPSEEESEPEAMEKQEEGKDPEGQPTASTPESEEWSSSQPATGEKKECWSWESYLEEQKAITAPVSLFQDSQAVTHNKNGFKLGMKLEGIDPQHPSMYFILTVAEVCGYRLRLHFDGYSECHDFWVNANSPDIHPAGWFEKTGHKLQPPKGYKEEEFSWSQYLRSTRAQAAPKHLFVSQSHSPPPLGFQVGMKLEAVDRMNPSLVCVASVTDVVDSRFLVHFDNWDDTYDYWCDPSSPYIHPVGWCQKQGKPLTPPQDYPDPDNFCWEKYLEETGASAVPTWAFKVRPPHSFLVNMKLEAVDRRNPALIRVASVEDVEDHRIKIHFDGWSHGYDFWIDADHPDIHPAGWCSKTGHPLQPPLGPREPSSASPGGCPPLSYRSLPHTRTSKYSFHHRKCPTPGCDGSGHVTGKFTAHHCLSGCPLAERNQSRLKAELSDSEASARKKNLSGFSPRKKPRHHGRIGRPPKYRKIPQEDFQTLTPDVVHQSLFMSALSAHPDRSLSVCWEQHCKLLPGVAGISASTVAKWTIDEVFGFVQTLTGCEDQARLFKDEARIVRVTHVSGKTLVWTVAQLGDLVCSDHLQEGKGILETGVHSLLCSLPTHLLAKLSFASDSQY
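Read-out is AlphaScreen signal from streptavidin donor and nickel chelate acceptor beads (10 ug/mL final each) bridging L3MBTL1 (50 nM) and biotinylated K9-monomethylated H3(1-15) peptide (75 nM), after 30 min compound exposure at room temperature.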
Each line names hits and unclear results; the compound was inactive in the other large screens. This is a sample that favours compounds with a hit; in the whole collection about 11% have one here. Calls come from the whole dose curve; as a rule, active = well fitted inhibition curve with a large enough effect; inconclusive = small, poorly fitted or top-dose-only effect; inactive = no such curve, though single readings can be large or run the other way.

CCCCn1c(N)c(N(CCC(C)C)C(=O)C2CC(=O)N(c3ccc4c(c3)OCCO4)C2)c(=O)[nH]c1=O (centres undefined)	G9a block inconclusive (no result: L3MBTL1 inh)
O=C(CCCCn1c(=O)c2ccccc2n(CC(=O)Nc2cccc(F)c2)c1=O)NCc1ccccc1Cl	none (no result: L3MBTL1 inh)
COc1ccc(-c2nnc(SCC#CCO)o2)cc1OC	G9a block 15.8µM, JMJD2A Tudor inh inconclusive
Cc1ccc(NC(=O)CCNC(=O)c2ccc(Cl)cc2)nc1	none (no result: G9a block, L3MBTL1 inh)
CCCCn1c(N)c(N(CC(C)C)C(=O)C2CC(=O)N(Cc3ccccc3)C2)c(=O)[nH]c1=O (centres undefined)	G9a block 14.1µM
COc1cccc(C(c2sc3ncnn3c2O)N2CC(C)OC(C)C2)c1 (centres undefined)	none
O=C1OCCN1c1c(-c2ccccc2)c(-c2cccs2)nc2c(-c3ccccc3)cccc12	G9a block 40µM
[O-][n+]1c2ccccc2[n+]([O-])c2cc(O)ccc21	BAZ2B inh 39.8µM, G9a block 1.41µM, JMJD2A Tudor inh 79.4µM, HP1b chromo inh 44.7µM (no result: L3MBTL1 inh)
O=C(NCc1ccco1)/C(=C/c1ccc(C(F)(F)F)cc1)c1nc2ccccc2[nH]1	G9a block 16µM
OCC(O)/C=N/Nc1nc(N2CCCCC2)nc(N2CCCCC2)n1 (centres undefined)	G9a block 56.2µM (no result: L3MBTL1 inh)
Cc1cccc(Cc2c(C)[nH]c(=O)c(C#N)c2C)c1	BAZ2B inh 89µM
O=Cc1ccc(-c2nc3ccccc3s2)o1	none
O=[N+]([O-])c1cc2c(c3cccnc13)COCO2	JMJD2A Tudor inh 25.1µM, HP1b chromo inh inconclusive (no result: BAZ2B inh, G9a block, L3MBTL1 inh)
C=CCc1cccc2cc(C(=O)Nc3ccc(CC(=O)O)cc3)c(=O)oc12	BAZ2B inh 32µM, G9a block 50µM
CCCS(=O)(=O)N1CC(=O)N(c2cc(C)cc(C)c2)C(C)(C(=O)NC2CCCCCC2)C1 (centres undefined)	none (no result: L3MBTL1 inh)
COc1ccc(-c2nc(SCC(=O)NCCc3ccccc3)n[nH]2)cc1	none (no result: L3MBTL1 inh)
c1nc(NCC2CCCO2)c2ccc(-c3ccc4c(c3)OCO4)cc2n1 (centres undefined)	JMJD2A Tudor inh 79.4µM (no result: BAZ2B inh, G9a block, HP1b chromo inh, L3MBTL1 inh)
Fc1cccc(-c2n[nH]c(=S)n2-c2ccccc2)c1	JMJD2A Tudor inh 7.94µM
Cc1cc(N)ccc1S(C)(=O)=O	L3MBTL1 inh 4.5µM
Cc1ccc(-n2c(C)nnc2SCC(=O)N(C)C2CCS(=O)(=O)C2)cc1 (centres undefined)	none
CCOCCCNC(=S)N1CCN(c2nc(-c3ccccc3)cs2)CC1	BAZ2B inh 50µM, G9a block inconclusive, JMJD2A Tudor inh inconclusive
Cc1ccc(C(=O)OCC(=O)Nc2sccc2C(N)=O)cc1NC(=O)c1ccco1	G9a block 0.89µM (no result: L3MBTL1 inh)
CCn1c2ccccc2c2nnc(N3CCN(c4cccc(C)c4C)CC3)nc21	none (no result: L3MBTL1 inh)
COc1cc([N+](=O)[O-])ccc1NC(=O)Nc1cccnc1	none (no result: L3MBTL1 inh)
COC(=O)/C=C1\SC(N2CCOCC2)=C(c2ccc(OC)cc2)C1=O	BAZ2B inh 45µM, G9a block 2µM
CCOc1cc(CN2CCN(C(=O)c3cccc4ccccc34)CC2)ccc1OC	BAZ2B inh 50µM, G9a block 22µM, JMJD2A Tudor inh 20µM, HP1b chromo inh inconclusive
O=[N+]([O-])c1ccc(C(=S)N2CCCC2)cc1	BAZ2B inh inconclusive
O=C(N1CCOCC1)N1CCN(S(=O)(=O)c2ccc(Cl)cc2)C1	none (no result: L3MBTL1 inh)
Cc1ccc(NS(=O)(=O)c2ccc3c(c2)[C@H]2C=CC[C@H]2[C@@H](c2ccc(F)cc2)N3)cc1C	BAZ2B inh inconclusive, G9a block 5.6µM, JMJD2A Tudor inh inconclusive (no result: L3MBTL1 inh)
C#CCOCCOCCOCCNc1nc(N2CCN(C(=O)CCCCCCCCCCNC(=O)Cn3cc(CCCCCN)nn3)CC2)nc(N2CCN(C(=O)CCCCCCCCCCNC(=O)[C@H]([C@@H](C)CC)n3cc(CCCCCN)nn3)CC2)n1	BAZ2B inh inconclusive, JMJD2A Tudor inh 79.4µM, HP1b chromo inh inconclusive
Cc1ccc(S(=O)(=O)N2CCOC2CNC(=O)C(=O)NCc2ccncc2)cc1 (centres undefined)	none (no result: L3MBTL1 inh)
C=CCNC(=O)CSc1nnc(-c2ccccc2Cl)n1-c1c(C)n(C)n(-c2ccccc2)c1=O	none (no result: L3MBTL1 inh)
COc1ccc(OC)c(NC(=O)Cc2c(C(=O)O)n(C)c3ccc(C)cc23)c1	none (no result: L3MBTL1 inh)
COc1ccc(OC)c(C2C(C(C)=O)=C(O)C(=O)N2CCN2CCOCC2)c1 (centres undefined)	G9a block inconclusive, JMJD2A Tudor inh inconclusive
CCCCCCCCCCOCC(O)CN (centres undefined)	none (no result: BAZ2B inh, JMJD2A Tudor inh, HP1b chromo inh, L3MBTL1 inh)
O=C1OC[C@H](Cc2ccc3c(c2)OCO3)/C1=C\c1ccc2c(c1)OCO2	none
O=C1c2ccccc2C(=O)N1CCCCNc1ccccc1	none (no result: BAZ2B inh, G9a block, L3MBTL1 inh)
O=C(Nc1ccc(N2CCOCC2)cc1)c1ccc2nc(-c3ccco3)c(-c3ccco3)nc2c1	G9a block inconclusive
